Drawing on PubChem BioAssay AID624415 (National Center for Advancing Translational Sciences (NCATS), 2012), this text covers activity change, negative = inhibition for 23 molecules.

Molecules are shown by their SMILES. Hit rate of the full screen: of about 390,000 compounds, about 60 (0.02%) were called active. No stated cut-off is given here; in the data, active means activity change below about -50%; inconclusive means between about -30% and that limit; inactive means weaker than that. Shown is part of a subset that was picked to be rich in actives.
On the % scale 0 is the no-effect control and ±100 the full control effect.

Sequence of Mucolipin-1 (Homo sapiens) (Q9GZU1 whole entry, looked up, the tested form may be a part): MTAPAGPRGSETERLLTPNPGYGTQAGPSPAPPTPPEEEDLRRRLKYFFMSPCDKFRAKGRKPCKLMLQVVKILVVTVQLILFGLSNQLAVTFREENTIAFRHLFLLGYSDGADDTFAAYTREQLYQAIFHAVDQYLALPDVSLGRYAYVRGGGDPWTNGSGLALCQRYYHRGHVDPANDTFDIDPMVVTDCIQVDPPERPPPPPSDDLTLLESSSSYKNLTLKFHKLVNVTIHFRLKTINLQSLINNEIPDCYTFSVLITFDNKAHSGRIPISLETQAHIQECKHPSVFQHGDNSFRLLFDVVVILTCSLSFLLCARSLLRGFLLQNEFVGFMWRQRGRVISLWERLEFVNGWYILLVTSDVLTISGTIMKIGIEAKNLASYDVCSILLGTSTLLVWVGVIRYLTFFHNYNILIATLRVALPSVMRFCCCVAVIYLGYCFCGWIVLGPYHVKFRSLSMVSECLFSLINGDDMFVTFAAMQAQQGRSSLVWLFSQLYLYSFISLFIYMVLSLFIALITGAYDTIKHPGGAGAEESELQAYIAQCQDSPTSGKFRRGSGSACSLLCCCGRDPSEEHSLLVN

The target of this assay is Mucolipin-1 (Homo sapiens) (UniProt Q9GZU1). Nature of the assay: qHTS for Inhibitors of the Human Mucolipin Transient Receptor Potential 1 (TRPML1).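 Further: stimulus is agonist 54-4 at its EC80 concentration.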 Particulars: TRPML1-inducible cells, Ca2+ dye fluorescence, FDSS; active compounds read low; inhibition of EC80 agonist-evoked calcium signal. From the text:
Mutations of human Mucolipin transient receptor potential 1 (TRPML1) cause type IV mucolipidosis (ML4), a devastating neurodegenerative disease in young children. […] Currently, there is no treatment for ML4. […] Under physiological conditions, TRPMLs regulate membrane trafficking by transducing information about PI(3,5)P2 levels into changes in juxtaorganellar Ca2+, thereby triggering membrane fusion/fission events in the late endocytic pathways (endolysosomal trafficking). In addition, TRPML1 mediates release of Fe2+ from late endosomes and lysosomes, which is essential for cellular iron metabolism. Thus, impaired ion (Ca2+ and Fe2+) homeostasis underlies lysosomal dysfunction and ML4 phenotypes. In ML4 cells, the problem is twofold. First, defective Ca2+-dependent membrane trafficking due to TRPML1-deficiency causes accumulation of lipids and other bio-materials in the lysosome. The second strike comes from the lysosomal iron overload (due to impairment of TRPML1's Fe2+ conductivity), which converts the accumulated materials into the nondegradable (resistant to lysosomal degradation) lipofuscin (also called aging pigment) in the lysosome. Lipofuscin accumulation dramatically compromises the functions of lysosomes.
Niemann-Pick type C (NPC) disease is another lysosome storage disease (LSD) with severe neurodegeneration during the childhood. Currently, there is no cure for NPC. […] Thus, TRPML1 is likely to be an essential regulator of lysosome ion homeostasis. We specifically hypothesize that stimulating TRPML1's Fe2+/Ca2+ channel activity in the lysosome using synthetic agonists can alleviate neurodegeneration associated with ML4 or NPC.
To this end, a high throughput screen was developed in a miniaturized format to screen against the Molecular Libraries Small Molecule Repository (MLSMR) to find small molecules that act either as inhibitors or agonist against the TRPML1 channel.
NIH Chemical Genomics Center [NCGC]
NIH Molecular Libraries Probe Centers Network [MLPCN]
Assay Submitter (PI): Haoxing Xu, University of Michigan Ann Arbor
TRPML1-DL cells are dissociated from flasks, counted and, brought up to a density of 500,000 cells per mL of media containing a 1X Tet inducer. Using a Multidrop Combi, 3 uL of this cell solution is dispensed to each well of a 1536 TC treated, black, clear bottom hi base plate for a final cell density of 1,500 cells per well. The assay plates are incubated overnight (approximately 16 hours) at 37 degrees C and 5% CO2. Using a Multidrop Combi, 2 uL of ABD Ca8 no wash dye plus quencher is added to each well. The assay plates incubate at room temperature in the dark for 45-90 minutes. The assay plate is read on the FDSS using the following protocol: 10 second baseline read, 23 nL of compounds and controls are added using 1536 pintool, agonist read for 110 seconds, 1 uL EC80 addition (4 uM final 54-4 diluted in media), antagonist read for 110 seconds.
(In general: In qHTS, concentration-response curves come from the screen itself.)
Take `COc1ccc(S(=O)(=O)c2c(Nc3cccc(Cl)c3)sc(C(=O)c3ccccc3)c2N)cc1`: the activity change, negative = inhibition is 17% (inactive). Take `Cc1ccc(Nc2nc(N)nc(CN3CCN(Cc4ccccc4)CC3)n2)cc1Cl`: the activity change, negative = inhibition was -62.2% (active). Regarding `Cc1ccc(Nc2c(-c3ccc(N(C)C)cc3)nc3nc[nH]n23)cc1`, the activity change, negative = inhibition was -8.37% (inactive). `Cc1ccc(N2CC(c3nnc(Cc4ccccc4Cl)o3)CC2=O)cc1` (stereo not drawn): the activity change, negative = inhibition was -9.51% (inactive).

For the molecule `Cc1ccc(NC(=O)CSc2nc3c([nH]c4ccccc43)c(=O)n2-c2ccccc2)cc1Cl`, the activity change, negative = inhibition was -8.82% (inactive). Regarding `COc1ccc(Nc2ncc3c(n2)CCN(C(=O)OC(C)(C)C)C3)cc1`, the activity change, negative = inhibition was -8.96% (inactive). Consider `CCc1ccc(S(=O)(=O)c2nnn3c2nc(NCc2ccccc2OC)c2cc(Cl)ccc23)cc1`, for which the activity change, negative = inhibition was 11.3% (inactive). For the molecule `Cc1ccccc1C(=O)Nc1cc(C)c(O)c(-c2nc3ccccc3o2)c1`, the activity change, negative = inhibition is -18.1% (inactive). With `CCc1ccc(-n2nc(C)c3c(C)cc(=O)n(CC(=O)Nc4ccc(F)cc4C)c32)cc1`, the activity change, negative = inhibition is 1.68% (inactive).

With `Cc1ccc2c(=O)c(C(=O)c3ccc(F)cc3)cn(CC(=O)NC3CCCCC3)c2n1`, the activity change, negative = inhibition was -15.9% (inactive).

As for `Fc1ccccc1Oc1ncnc2c1oc1ccccc12`, the activity change, negative = inhibition is -7.01% (inactive). The same measure for `CC(=O)N1CCCc2cc(S(=O)(=O)N3CCC(C(=O)NCc4ccc(C)cc4)CC3)ccc21`: 23% (inactive); for `Cc1nn(C(C)C(=O)NCCc2ccccc2)c(=O)c2c1sc1ccccc12` (stereo not drawn): -5.78% (inactive).

For the molecule `O=C(CCc1nc(CN2CCN(S(=O)(=O)c3ccc(Cl)cc3)CC2)no1)N1CCCCC1`, the activity change, negative = inhibition was 8.21% (inactive). Regarding `COc1ccc(CNC(=O)c2ccc(NC(=O)N3CC4CCCN4c4ccccc43)cc2)cc1` (stereo not drawn), the activity change, negative = inhibition is 12% (inactive). `COc1cc(OC)c2c(C)cc(=O)oc2c1C(CCN1CCCCC1)c1ccc(N(C)C)cc1` (stereo not drawn): the activity change, negative = inhibition is -6.66% (inactive). `CC(C)(C)n1ncc2c(=O)n(Cc3ccc(C(=O)c4ccccc4)cc3)cnc21`: the activity change, negative = inhibition is 1.11% (inactive). With `CCc1ccc(S(=O)(=O)Nc2cc3c(C(=O)OCc4ccccc4)c(C)oc3c3ccccc23)cc1`, the activity change, negative = inhibition is 28.4% (inactive). Take `Cc1cccc(Cn2c(SCc3ccc(C(=O)N4CCC(C)CC4)cc3)nc3ccncc32)c1`: the activity change, negative = inhibition was 10.3% (inactive). In the case of `CCC(=O)N1CCc2cc(Br)cc(S(=O)(=O)Nc3ccc(C)cc3C)c21`, the activity change, negative = inhibition was 11.5% (inactive).

As for `CCOc1ccc(-c2cc3c(=O)n(CC(=O)NCc4ccc(OC)cc4)ccn3n2)cc1`, the activity change, negative = inhibition is 14.1% (inactive). With `N#Cc1ccccc1Cn1cnc2nc3c(cc2c1=O)CCCC3`, the activity change, negative = inhibition was -15.7% (inactive). As for `Cn1c(=O)c2sccc2n2c(CCC(=O)NCc3ccccc3Cl)nnc12`, the activity change, negative = inhibition is 2.41% (inactive).
